In PubChem BioAssay (Tox21) one finds Potency and activation data, which are given here for 40 compounds.

“And” between values parts separate entries of the source, which are not always exact repeats. Equal values may be shown once. Results filed as inconclusive are left out. A call without a number means that no potency is given here. Unmarked numbers belong to inactive results. The source made the active and inactive calls. Calls follow the shape of the dose curve; as a rule, active = well fitted activation curve with a large enough effect in the repeat runs; inconclusive = weak or mixed curves; inactive = no such curve, though single readings can be large or run the other way.
Potency is read from the fitted curve at half-maximal effect.

Chain of Nuclear receptor subfamily 1 group I member 3 (Homo sapiens) (Q14994 whole entry, looked up): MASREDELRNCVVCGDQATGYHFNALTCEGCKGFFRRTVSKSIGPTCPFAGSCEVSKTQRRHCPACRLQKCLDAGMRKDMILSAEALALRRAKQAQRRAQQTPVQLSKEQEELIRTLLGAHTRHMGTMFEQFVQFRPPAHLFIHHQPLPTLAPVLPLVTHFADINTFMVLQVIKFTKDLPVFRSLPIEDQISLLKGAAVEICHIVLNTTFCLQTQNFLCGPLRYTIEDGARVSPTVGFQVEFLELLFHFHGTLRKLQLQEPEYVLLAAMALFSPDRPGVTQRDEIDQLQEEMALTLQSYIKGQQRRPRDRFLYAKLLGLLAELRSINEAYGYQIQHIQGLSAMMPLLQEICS

The assay addresses Nuclear receptor subfamily 1 group I member 3 (Homo sapiens) (UniProt Q14994). Put plainly: qHTS assay to identify small molecule agonists of the constitutive androstane receptor (CAR) signaling pathway (AID 1224839). Also: nearly all actives have a fitted effect of over 15% in size.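 As to activation: HepG2 cells stably carrying human CAR and a CYP2B6 luciferase reporter.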 The note with it: HepG2 hCAR CYP2B6-luciferase, agonist mode, 24 h; series mostly up to 92.4 µM. The text has this: National Center for Advancing Translational Sciences [NCATS] NIH Chemical Genomics Center [NCGC] U.S. Environmental Protection Agency [EPA] National Institutes of Environmental Health Sciences [NIEHS] National Toxicology Program [NTP] Assay overview: The constitutive androstane receptor (CAR) is a nuclear receptor which regulates multiple drug metabolizing enzymes (DMEs) and transporters. Activating CAR will generally increase the transcription and subsequent translation of CYP2B6 and CYP3A4. These two DMEs represent about 50% of the drug metabolizing potential in the body. […] Recently, there have also been studies performed indicating CARs role in energy metabolism and cancer therapy. Therefore, inducing CARs activity could have a potential effect on diabetes and cancer. Identifying environmental toxins and compounds which modulate CAR, through the use of the Tox21 10K compound collection, will be an important step in determining the toxicity and potential therapeutic effects these factors will have on the human body.
Assay Protocol Summary: A double-stable (hCAR and CYP2B6-2.2kb) transfected cell line, derived from human hepatoma (HepG2) cells, was utilized for the duration of the quantitative high-throughput screens. The HepG2-CYP2B6-hCAR cells suspended in DMEM culture medium supplemented with 10% FBS, 5 ug/mL blasticidin, 0.5 mg/mL geneticin, 100 U/mL penicillin and 100 ug/mL streptomycin were dispensed at 2500 cells/4 uL/well in 1536-well white solid bottom plates using a Multidrop Combi. After the assay plates were incubated at 37 C/5% CO2 for 4 hrs, 23 nL of compounds at 15 concentrations (from 5-48 columns) or positive control (from 1 to 4 columns) were transferred to the assay plates using a Pintool station. One uL of PK11195, was added using a Flying Reagent Dispenser to generate a final concentration of 0.75 uM PK11195 inside each well. After a 24 hr incubation period at 37 C/5% CO2, four uL of ONE-Glo reagent was added into the assay plates using a Flying Reagent Dispenser. After a 30 min incubation period at room temperature, the luminescence intensity in the assay plates was measured using a ViewLux plate reader.
In general terms: Quantitative high-throughput screening tests each substance at several concentrations.
`C[N+]1(C)CCCCC1`: the Potency entry is “inactive”.

Regarding `O=C(Cl)CCl`, the Potency result was “inactive”.

Take `CCCCCCC1CCOC1=O` (stereo not given): the Potency result was “inactive”.

Regarding `c1cncc([C@@H]2CCCCN2)c1`, the Potency entry was “inactive”.

Regarding `CCOC(=O)CC(SP(=S)(OC)OC)C(=O)OCC` (stereo not given), the Potency was 21.7 µM (active) and 26.6 µM (active).

Turning to `O=C(Cl)C(Cl)Cl`, the Potency entry was “inactive”.

Take `O=C(Cl)C(Cl)(Cl)Cl`: the Potency result was “inactive”.

For `N[C@@H](Cc1ccc(Oc2cc(I)c(O)c(I)c2)c(I)c1)C(=O)O`, the Potency result is “inactive”.

On to `Cn1c(CCCC(=O)O)nc2cc(N(CCCl)CCCl)ccc21`, for which the Potency result is “inactive”.

Regarding `Nc1c(Cl)c(F)nc(OCC(=O)O)c1Cl`, the Potency result is “inactive”.

Consider `C/C=C/CC#N`, for which the Potency result is “inactive”.

Turning to `Cl/C=C/CCl`, the Potency entry is “inactive”.

Turning to `O=C1CC(=O)NC(=O)N1`, the Potency result was “inactive”.

As for `COc1ccccc1OC`, the Potency result is “inactive”.

Turning to `C[C@H]1CCCC(=O)CCC/C=C/c2cc(O)cc(O)c2C(=O)O1`, the Potency entry was “inactive”.

`NC1(c2ccccc2)CCCCC1`: the Potency entry was “inactive”.

Consider `CCNc1nc(NCC)nc(SC)n1`, for which the Potency result is “inactive”.

For `S=C=S`, the Potency result is “inactive”.

On to `CCCCCCCCBr`, for which the Potency result was “inactive”.

For the compound `COc1cc(CCN)cc(OC)c1OC`, the Potency entry is “inactive”.

With `C#CC(C)(C)O`, the Potency entry was “inactive”.

Consider `BrCCc1ccccc1`, for which the Potency entry was “inactive”.

For the compound `CC(C)[N+](C)(CCC(C(N)=O)(c1ccccc1)c1ccccc1)C(C)C`, the Potency entry was “inactive”.

In the case of `CCC(C)(C#N)N=NC(C)(C#N)CC` (stereo not given), the Potency entry was “inactive”.

As to `COC(=O)c1ccc(CBr)cc1`, the Potency is 31 µM (active).

Take `[O-][Br+2]([O-])O`: the Potency entry is “inactive”.

`O=c1[nH]c2ccccc2o1`: the Potency entry is “inactive”.

Take `CCOC1Oc2ccc(OS(C)(=O)=O)cc2C1(C)C` (stereo not given): the Potency was 30.4 µM (active).

As for `COc1ccc(C=O)cc1O`, the Potency entry is “inactive”.

For `ClCCN1CCCC1`, the Potency entry was “inactive”.

Take `CCN(CCO)CCn1c(Cc2ccccc2)nc2c1c(=O)n(C)c(=O)n2C`: the Potency result is “inactive”.

As for `Brc1c(Br)c(Br)c(Br)c(Br)c1Br`, the activation is -2.38% [at 8.39 µM].

With `Cc1ccc2c(c1)C1CN(C)CCC1N2` (stereo not given), the activation is 2.22% [at 19 µM].

Take `CC(O)CCl` (stereo not given): the Potency result was “inactive”.

On to `CS(=O)(=O)Cl`, for which the Potency result is “inactive”.

As for `CC(C)(C)c1cc(O)ccc1O`, the Potency was 54.5 µM (active) and 61.1 µM (active).

In the case of `O=S1(=O)OCCO1`, the Potency entry is “inactive”.

Regarding `O=[N+]([O-])CCO`, the Potency result was “inactive”.

In the case of `ClCCCCl`, the Potency entry was “inactive”.

Consider `CN(CCO)CCO`, for which the Potency result was “inactive”.
